Records with an inconclusive call do not appear. Activity calls are given as the source filed them. Calls come from the whole dose curve; as a rule, active = well fitted inhibition curve with a large enough effect; inconclusive = small, poorly fitted or top-dose-only effect; inactive = no such curve, though single readings can be large or run the other way.
Experiment: BET inhibitor-based combinations targeting novel dependencies in MECOM-rearranged (r) AML: MV-4-11 cell line (AID 2202233); note: nearly all actives have a fitted effect of over 45% in size
Settings: MV-4-11 AML viability, CellTiter-Glo luminescence, 48 h; series mostly up to 46 µM
Outline: (§1)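 Cells at 500/well were exposed for 48 hr to MIPE v5.0 drugs as 11-point dose curves. Viability was read by CellTiter-Glo luminescence and normalized to DMSO and empty-well controls. Activity was expressed as AUC and per-cell-line Z-AUC.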
Potency is the fitted concentration of half-maximal effect.

Structure (SMILES)	Potency
O=C(O)C[C@H](O)C[C@H](O)/C=C/c1c(C2CC2)nc2ccccc2c1-c1ccc(F)cc1	2.09 µM (active)
NCC(=O)Nc1ccc(-n2nc(C(F)(F)F)cc2-c2ccc3c(ccc4ccccc43)c2)cc1	4.68 µM (active)
CCc1nc(-c2cccc(C)c2)c(-c2ccnc(NC(=O)c3ccccc3)c2)s1	10.5 µM (active)
COc1cc2c(NC3CCN(CC4CCCCC4)CC3)nc(N3CCCN(C(C)C)CC3)nc2cc1OCCCN1CCCCC1	6.61 µM (active)
Cc1cnc(Nc2cccc(CN3CCOCC3)c2)nc1Nc1cccc(S(=O)(=O)NC(C)(C)C)c1	0.332 µM (active)
C[C@@]1(c2cc(-c3cncnc3)c(F)cc2F)CCSC(N)=N1	inactive
CC(C)N(CCCNC(=O)Nc1ccc(C(C)(C)C)cc1)C[C@H]1O[C@@H](n2cc(Br)c3c(N)ncnc32)[C@H](O)[C@@H]1O	20.9 µM (active)
COc1cc(C)c(Sc2cnc(NC(=O)c3ccc(CNC(C)C(C)C)cc3)s2)cc1C(=O)N1CCN(C(C)=O)CC1 (stereo unspecified)	7.42 µM (active)
Cc1nnc(C(C)C)n1C1CC2CCC(C1)N2CCC(NC(=O)C1CCC(F)(F)CC1)c1ccccc1 (stereo unspecified)	inactive
Cc1nn(C)c(COc2ccc(N3CCN(S(=O)(=O)N(C)C)CC3)cc2)c1-c1cccc2c(CCCOc3cccc4ccccc34)c(C(=O)O)n(CCN3CCOCC3)c12	6.61 µM (active)
Cc1cc(C)cc(NC(=O)Cc2ccc(OC(C)(C)C(=O)O)cc2)c1	inactive
OC(c1ccc(-c2ccc(CN3CCN(Cc4ccncc4)CC3)cc2)c(F)c1)(C(F)(F)F)C(F)(F)F	8.33 µM (active)
Cn1cncc1C(N)(c1ccc(Cl)cc1)c1ccc2c(c1)c(-c1cccc(Cl)c1)cc(=O)n2C (stereo unspecified)	5.25 µM (active)
CC(C)(C)NC(=O)Nc1cccc(Nc2ncc(F)c(NC(C)(C)CO)n2)c1	2.63 µM (active)
Cn1cc(-c2cnn3c(N)c(Br)c([C@@H]4CCCNC4)nc23)cn1	0.468 µM (active)
Cc1ccc2nc(NC(=O)CSc3nc4c(c(=O)n3-c3ccccc3)SCC4)sc2c1	inactive
CC1(C)Cc2c(-c3ccccc3)c(-c3ccc(Cl)cc3)c(CC(=O)O)n2C1	23.5 µM (active)
CCOc1cc2c(c(F)c1OCC)C(=N)N(CC(=O)c1cc(N3CCOCC3)c(OC)c(C(C)(C)C)c1)C2	8.33 µM (active)
COc1cc2c(cc1OC)CN(CCc1ccc(NC(=O)c3cccc4c(=O)c5cccc(OC)c5[nH]c34)cc1)CC2	inactive
CC(C)C(=O)Nc1ncc(-c2cc(C(F)F)nn2-c2c(Cl)cccc2Cl)s1	20.9 µM (active)
O=C(O)Cn1nnc(-c2cc(N3CCC(Oc4cc(F)ccc4Br)CC3)no2)n1	inactive
CCNCc1nc2c(N)nc3ccccc3c2n1CC(C)(C)O	20.9 µM (active)
COc1cccc(Nc2c(C(N)=O)cnc3c(C)cc(S(=O)(=O)c4cccc(C(=O)N(C)C)c4)cc23)c1	3.32 µM (active)
C[C@H]1Oc2cc(cnc2N)-c2c(nn(C)c2C#N)CN(C)C(=O)c2ccc(F)cc21	18.6 µM (active)

Experiment: BET inhibitor-based combinations targeting novel dependencies in MECOM-rearranged (r) AML: HNT-34 cell line (AID 2202234); note: nearly all actives have a fitted effect of over 35% in size
Settings: HNT-34 AML viability, CellTiter-Glo luminescence, 48 h; series mostly up to 46 µM
Outline: as §1

Structure (SMILES)	Potency
O=C(O)C[C@H](O)C[C@H](O)/C=C/c1c(C2CC2)nc2ccccc2c1-c1ccc(F)cc1	2.95 µM (active)
Cc1cnc(Nc2cccc(CN3CCOCC3)c2)nc1Nc1cccc(S(=O)(=O)NC(C)(C)C)c1	1.66 µM (active)
C[C@@]1(c2cc(-c3cncnc3)c(F)cc2F)CCSC(N)=N1	inactive
CC(C)N(CCCNC(=O)Nc1ccc(C(C)(C)C)cc1)C[C@H]1O[C@@H](n2cc(Br)c3c(N)ncnc32)[C@H](O)[C@@H]1O	26.3 µM (active)
Nc1ncnc2c1c(-c1cccc(OCc3ccccc3)c1)cn2C1CC(CN2CCC2)C1 (stereo unspecified)	18.6 µM (active)
COc1cc(C)c(Sc2cnc(NC(=O)c3ccc(CNC(C)C(C)C)cc3)s2)cc1C(=O)N1CCN(C(C)=O)CC1 (stereo unspecified)	16.6 µM (active)
Cc1nnc(C(C)C)n1C1CC2CCC(C1)N2CCC(NC(=O)C1CCC(F)(F)CC1)c1ccccc1 (stereo unspecified)	inactive
Cc1cc(C)cc(NC(=O)Cc2ccc(OC(C)(C)C(=O)O)cc2)c1	inactive
OC(c1ccc(-c2ccc(CN3CCN(Cc4ccncc4)CC3)cc2)c(F)c1)(C(F)(F)F)C(F)(F)F	inactive
Cn1cncc1C(N)(c1ccc(Cl)cc1)c1ccc2c(c1)c(-c1cccc(Cl)c1)cc(=O)n2C (stereo unspecified)	0.263 µM (active)
CN(C)N(C)C(=O)[C@@]1(Cc2ccccc2)CCCN(C(=O)[C@@H](Cc2c[nH]c3ccccc23)NC(=O)C(C)(C)N)C1	16.6 µM (active)
C=C1[C@H](CO)[C@@H](O)C[C@@H]1n1cnc2c(=O)[nH]c(N)nc21	inactive
CNC(=O)c1ccc(N2C(=S)N(c3cnc(C#N)c(C(F)(F)F)c3)C(=O)C23CCC3)cc1F	inactive
Cc1ccc2nc(NC(=O)CSc3nc4c(c(=O)n3-c3ccccc3)SCC4)sc2c1	inactive
Cc1cc(Nc2ncnc3ccc(-c4ccc(CNCCS(C)(=O)=O)o4)cc23)ccc1Oc1ccn2ncnc2c1	inactive
CCOc1cc2c(c(F)c1OCC)C(=N)N(CC(=O)c1cc(N3CCOCC3)c(OC)c(C(C)(C)C)c1)C2	8.33 µM (active)
CC(C)C(=O)Nc1ncc(-c2cc(C(F)F)nn2-c2c(Cl)cccc2Cl)s1	16.6 µM (active)
O=C(O)Cn1nnc(-c2cc(N3CCC(Oc4cc(F)ccc4Br)CC3)no2)n1	inactive
O=C(NC[C@H](O)CN1CCc2ccccc2C1)c1cc(NC2COC2)ncn1	inactive
C=Cc1cc(O)cc2nc(-c3ccc(O)c(F)c3)oc12	inactive
CC1(C)CCC(c2ccc(Cl)cc2)=C(CN2CCN(c3ccc(C(=O)NS(=O)(=O)c4ccc(N[C@H](CCN5CCOCC5)CSc5ccccc5)c(S(=O)(=O)C(F)(F)F)c4)cc3)CC2)C1	0.468 µM (active)
CC(=O)N1CCN(CCOc2ccc(C3CCN(C4=Nn5c(nnc5C(F)(F)F)CC4)CC3)cc2)CC1	inactive

— PubChem BioAssay (NCATS)
